Results filed as inconclusive are left out. A call without a number means that no potency is given here. Activity calls are given as the source filed them. Calls come from the whole dose curve.

One test deals with Atrial natriuretic peptide receptor 1 (Homo sapiens) (UniProt P16066). The test can be described thus: Natriuretic polypeptide receptor (hNpr1) antagonism - Pilot screen (AID 1347049).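 For potency: agonist-evoked cGMP luminescence read 20 min after hNppA addition; potency is the fitted concentration of half-maximal effect.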 The conditions noted are these: hNpr1 cells, antagonist mode cGMP read-out; series mostly up to 57.5 µM. A digest of the protocol: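 HEK293 cells expressing hNpr1 and GloSensor cGMP luciferase, 1500/well, loaded with 2% GloSensor reagent 2 h, compound 30 min at room temperature; luminescence read before and 20 min after 0.1 nM hNppA stimulation.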
Atrial natriuretic peptide receptor 1 (Homo sapiens), sequence (P16066 whole entry, looked up): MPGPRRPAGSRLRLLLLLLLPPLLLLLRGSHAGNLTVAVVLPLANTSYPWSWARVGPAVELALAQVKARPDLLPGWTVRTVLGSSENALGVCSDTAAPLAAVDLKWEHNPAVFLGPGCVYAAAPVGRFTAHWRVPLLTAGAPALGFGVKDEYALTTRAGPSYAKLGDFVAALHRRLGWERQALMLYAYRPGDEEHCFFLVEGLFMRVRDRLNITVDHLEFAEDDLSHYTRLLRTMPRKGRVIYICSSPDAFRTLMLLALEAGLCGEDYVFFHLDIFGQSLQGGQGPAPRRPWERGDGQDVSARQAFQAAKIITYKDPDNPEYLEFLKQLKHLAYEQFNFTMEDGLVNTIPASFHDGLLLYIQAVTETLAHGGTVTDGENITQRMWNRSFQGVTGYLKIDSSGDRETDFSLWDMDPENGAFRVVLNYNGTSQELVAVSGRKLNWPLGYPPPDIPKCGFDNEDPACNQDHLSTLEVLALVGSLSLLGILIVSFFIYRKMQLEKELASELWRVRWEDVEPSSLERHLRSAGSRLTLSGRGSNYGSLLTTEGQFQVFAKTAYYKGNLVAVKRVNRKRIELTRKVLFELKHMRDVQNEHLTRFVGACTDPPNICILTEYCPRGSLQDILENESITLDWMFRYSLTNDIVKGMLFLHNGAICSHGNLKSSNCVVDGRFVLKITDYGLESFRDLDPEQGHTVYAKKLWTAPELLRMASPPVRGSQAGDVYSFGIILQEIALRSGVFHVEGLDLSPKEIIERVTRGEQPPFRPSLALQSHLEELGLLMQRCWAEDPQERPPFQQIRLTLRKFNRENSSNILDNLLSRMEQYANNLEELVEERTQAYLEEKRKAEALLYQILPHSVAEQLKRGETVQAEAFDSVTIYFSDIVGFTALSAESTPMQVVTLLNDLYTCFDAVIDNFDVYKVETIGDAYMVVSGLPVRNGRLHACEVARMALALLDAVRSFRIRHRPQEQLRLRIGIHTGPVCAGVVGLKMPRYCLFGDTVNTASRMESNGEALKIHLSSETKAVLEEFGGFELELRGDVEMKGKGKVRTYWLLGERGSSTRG
As for `Nc1ccn([C@@H]2O[C@H](CO)[C@@H](O)C2O)c(=O)n1` (stereo partly specified), the Potency entry is “inactive”.
For `O=C(O)c1cccnc1Nc1cccc(C(F)(F)F)c1`, the Potency result was “inactive”.
Still for that read-out and setting: as for `CNC[C@H](O)c1ccc(O)c(O)c1`, the entry is “inactive”.
As for `O=C(CCc1ccc(O)cc1)c1c(O)cc(O)cc1O`, the Potency entry was “inactive”.
Same read-out and setting: for `O=C1NC(=O)C(c2ccccc2[N+](=O)[O-])=C1Nc1ccc(O)c(Cl)c1` the value was “inactive”; for `Cc1cc(O)c2c(c1)C(=O)c1cc(O)cc(O)c1C2=O`, 23.9 µM (active); for `COc1cc2nc(N3CCN(C(=O)C4CCCO4)CC3)nc(N)c2cc1OC` (stereo unspecified), “inactive”.
With `CN(C)CCCC1(c2ccc(F)cc2)OCc2cc(C#N)ccc21` (stereo unspecified), the Potency entry is “inactive”.
`O=c1c(O)c(-c2ccc(O)cc2O)oc2cc(O)cc(O)c12`: the Potency entry is “inactive”.
Take `COc1cc2c(cc1OC)C1CC(=O)C(CC(C)C)CN1CC2` (stereo unspecified): the Potency result was “inactive”.
As for `CC(C)c1ccc2c(c1)c(SC(C)(C)C)c(CC(C)(C)C(=O)O)n2Cc1ccc(Cl)cc1`, the Potency entry was “inactive”.
`NCCCCNCCCN`: the Potency entry was “inactive”.
The same measure, in the same setting: as for `NC(=NCc1ccccc1)NC(=O)c1nc(Cl)c(N)nc1N`, the entry is “inactive”.
Turning to `Oc1ccc2ccccc2c1SSc1c(O)ccc2ccccc12`, the outcome was “inactive; inac”.
`CC1(C)C(=O)N(CCN2CCC(C(=O)c3ccc(F)cc3)CC2)c2ccccc21`: the Potency result is “inactive”.
Still for that read-out and setting: as for `O=C1c2c(O)cc(O)cc2OC(c2ccc(O)c(O)c2)C1O` (stereo unspecified), the entry is “inactive”; as for `O=c1cc(N2CCOCC2)oc2c(-c3ccccc3)cccc12`, “inactive”.
With `C[C@H](Cc1ccc(O)c(O)c1)[C@@H](C)Cc1ccc(O)c(O)c1`, the Potency result is “inactive”.
For `O=C(c1ccccc1)c1ccc2n1CCC2C(=O)O` (stereo unspecified), the Potency result was “inactive”.
On to `COc1ccccc1N1CCN(CCN(C(=O)C2CCCCC2)c2ccccn2)CC1`, for which the Potency result was “inactive”.
Turning to `COc1ccc2cc([C@H](C)C(=O)O)ccc2c1`, the Potency result is “inactive”.
The same measure, in the same setting: as for `Nc1nc(OCc2ccccc2)c2[nH]cnc2n1`, the entry is “inactive”; as for `CCN(CC)C(=S)SSC(=S)N(CC)CC`, 2.39 µM (active); as for `O=c1ccc2ccc(O)c(O)c2o1`, “inactive”.
With `CCOC(=O)C(C)Oc1cccc2c(=O)n(CC(=O)Nc3ccc4c(c3)OCCO4)ccc12` (stereo unspecified), the Potency entry was “inactive”.

The target in the next test is Atrial natriuretic peptide receptor 2 (Homo sapiens) (UniProt P20594). The test can be described thus: Natriuretic polypeptide receptor (hNpr2) antagonism - Pilot subtype selectivity assay (AID 1347050). The following applies: NPR2-expressing cells, cGMP antagonist-mode read-out; series mostly up to 38.3 µM. A digest of the protocol: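 HEK293 cells expressing hNpr2 and a GloSensor cGMP luciferase sensor, 1500/well, preloaded 2 h with 2% GloSensor reagent, compound 30 min, then 1 nM hNppC for 20 min. Antagonism from luminescence after versus baseline pre-read; LOPAC in 1:5 titrations.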
Atrial natriuretic peptide receptor 2 (Homo sapiens), sequence (P20594 whole entry, looked up): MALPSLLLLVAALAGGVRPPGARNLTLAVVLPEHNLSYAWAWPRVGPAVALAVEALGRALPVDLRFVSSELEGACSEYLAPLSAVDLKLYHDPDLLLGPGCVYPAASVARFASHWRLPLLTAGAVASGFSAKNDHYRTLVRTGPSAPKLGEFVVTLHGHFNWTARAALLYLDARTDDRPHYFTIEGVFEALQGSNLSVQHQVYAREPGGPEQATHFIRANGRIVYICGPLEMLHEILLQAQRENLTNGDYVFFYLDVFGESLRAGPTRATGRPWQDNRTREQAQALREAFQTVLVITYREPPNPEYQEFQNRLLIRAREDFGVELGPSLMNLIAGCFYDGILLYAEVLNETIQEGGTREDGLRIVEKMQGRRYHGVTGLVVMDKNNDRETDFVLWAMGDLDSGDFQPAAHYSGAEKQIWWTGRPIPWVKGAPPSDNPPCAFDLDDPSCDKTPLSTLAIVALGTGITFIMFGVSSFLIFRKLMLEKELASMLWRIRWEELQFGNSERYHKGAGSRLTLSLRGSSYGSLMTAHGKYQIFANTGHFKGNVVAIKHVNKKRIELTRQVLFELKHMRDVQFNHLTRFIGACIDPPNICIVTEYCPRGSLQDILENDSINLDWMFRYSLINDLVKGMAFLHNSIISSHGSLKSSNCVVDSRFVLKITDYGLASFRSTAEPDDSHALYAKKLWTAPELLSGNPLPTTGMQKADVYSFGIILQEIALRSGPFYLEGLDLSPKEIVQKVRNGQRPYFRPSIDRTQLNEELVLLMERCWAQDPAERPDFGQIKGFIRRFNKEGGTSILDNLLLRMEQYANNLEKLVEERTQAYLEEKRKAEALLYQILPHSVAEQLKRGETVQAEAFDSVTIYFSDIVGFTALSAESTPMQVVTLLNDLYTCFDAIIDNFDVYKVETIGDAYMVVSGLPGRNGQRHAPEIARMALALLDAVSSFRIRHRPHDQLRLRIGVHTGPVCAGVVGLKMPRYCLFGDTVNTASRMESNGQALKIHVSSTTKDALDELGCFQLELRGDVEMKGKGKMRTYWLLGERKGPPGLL
For `O=c1c(O)c(-c2cc(O)c(O)c(O)c2)oc2cc(O)cc(O)c12`, the Potency result is “inactive”.
`Nc1ccn([C@@H]2O[C@H](CO)[C@@H](O)C2O)c(=O)n1` (stereo partly specified): the Potency entry was “inactive”.
For `O=C(O)c1cccnc1Nc1cccc(C(F)(F)F)c1`, the Potency entry was “inactive”.
For `CNC[C@H](O)c1ccc(O)c(O)c1`, the Potency result was “inactive”.
Take `OC(CN1CCN(c2cccc(Cl)c2)CC1)C(c1ccccc1)c1ccccc1` (stereo unspecified): the Potency entry is “inactive”.
`O=C(CCc1ccc(O)cc1)c1c(O)cc(O)cc1O`: the Potency entry is “inactive”.
On to `O=C1NC(=O)C(c2ccccc2[N+](=O)[O-])=C1Nc1ccc(O)c(Cl)c1`, for which the Potency entry was “inactive”.
On to `COc1cc2nc(N3CCN(C(=O)C4CCCO4)CC3)nc(N)c2cc1OC` (stereo unspecified), for which the Potency entry is “inactive”.
On to `C[C@@H](N)C1CCC(C(=O)Nc2ccncc2)CC1` (stereo partly specified), for which the Potency entry was “inactive”.
As to `CN(C)CCCC1(c2ccc(F)cc2)OCc2cc(C#N)ccc21` (stereo unspecified), the Potency result was “inactive”.
Take `O=c1c(O)c(-c2ccc(O)cc2O)oc2cc(O)cc(O)c12`: the Potency entry was “inactive”.
As for `COc1cc2c(cc1OC)C1CC(=O)C(CC(C)C)CN1CC2` (stereo unspecified), the Potency result is “inactive”.
Turning to `CC(C)c1ccc2c(c1)c(SC(C)(C)C)c(CC(C)(C)C(=O)O)n2Cc1ccc(Cl)cc1`, the Potency result was “inactive”.
For the compound `NCCCCNCCCN`, the Potency result is “inactive”.
`NC(=NCc1ccccc1)NC(=O)c1nc(Cl)c(N)nc1N`: the Potency result is “inactive”.
As for `CC1(C)C(=O)N(CCN2CCC(C(=O)c3ccc(F)cc3)CC2)c2ccccc21`, the Potency entry was “inactive”.
On to `O=C1c2c(O)cc(O)cc2OC(c2ccc(O)c(O)c2)C1O` (stereo unspecified), for which the Potency result was “inactive”.
For the compound `O=c1cc(N2CCOCC2)oc2c(-c3ccccc3)cccc12`, the Potency result was “inactive”.
On to `CC1(C)NC(=O)N(c2ccc([N+](=O)[O-])c(C(F)(F)F)c2)C1=O`, for which the Potency entry was “inactive”.
On to `CC(=O)O[C@H]1C(=O)[C@@]2(C)C([C@H](OC(=O)c3ccccc3)[C@]3(O)C[C@H](OC(=O)[C@H](O)[C@@H](NC(=O)c4ccccc4)c4ccccc4)C(C)=C1C3(C)C)[C@]1(OC(C)=O)CO[C@@H]1C[C@@H]2O` (stereo partly specified), for which the Potency result is “inactive”.
As for `Oc1ccc(-c2nc(-c3ccc(F)cc3)c(-c3ccncc3)[nH]2)cc1`, the Potency entry was “inactive”.
Regarding `C[C@H](Cc1ccc(O)c(O)c1)[C@@H](C)Cc1ccc(O)c(O)c1`, the Potency entry is “inactive”.
Still for that read-out and setting: for `O=C1c2ccccc2-c2n[nH]c3cccc1c23` the value was “inactive”; for `O=C(c1ccccc1)c1ccc2n1CCC2C(=O)O` (stereo unspecified), “inactive”; for `COc1ccccc1N1CCN(CCN(C(=O)C2CCCCC2)c2ccccn2)CC1`, “inactive”.
Take `COc1ccc2cc([C@H](C)C(=O)O)ccc2c1`: the Potency result is “inactive”.
